# Reference: PubChem BioAssay (NCATS)
# Inconclusive results are not listed. A call without a number means that no potency is given here. Calls of active or inactive are those of the source. Unless noted, calls come from the whole dose curve; as a rule, active = well fitted curve in the direction sought with a large enough effect; inconclusive = small, poorly fitted or top-dose-only effect, or another doubt; inactive = no such curve, though single readings can be large; an effect the other way counts as inactive or inconclusive.
# Legend:
# [1] = test system: HB3; assay: qHTS profiling for inhibitors of Plasmodium falciparum proliferation (AID 504749); note: nearly all actives have a fitted effect of over 60% in size; note: potency is the fitted concentration of half-maximal effect; conditions: P. falciparum in erythrocytes, SYBR Green DNA, 72 h; series mostly up to 28.7 µM
# Summary of the method: (§1)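 Fluorescence of SYBR Green-bound parasite DNA, read at 485/535 nm, served as the growth measure. Infected erythrocytes were cultured with compound 72 h; artemisinin (0.29 uM) and DMSO wells defined the normalization range.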
# [2] = test system: PAD; assay: as above; conditions: P. falciparum in erythrocytes, SYBR Green DNA, 72 h; series mostly up to 28.7 µM
# Summary of the method: as §1
# [3] = test system: C2A; assay: as above; conditions: P. falciparum in erythrocytes, SYBR Green DNA, 72 h; series mostly up to 28.7 µM
# Summary of the method: as §1
# [4] = test system: CP191; assay: as above; conditions: P. falciparum in erythrocytes, SYBR Green DNA, 72 h; series mostly up to 28.7 µM
# Summary of the method: as §1
# [5] = test system: CP237; assay: as above; conditions: P. falciparum in erythrocytes, SYBR Green DNA, 72 h; series mostly up to 28.7 µM
# Summary of the method: as §1
# [6] = test system: CP256; assay: as above; conditions: P. falciparum in erythrocytes, SYBR Green DNA, 72 h; series mostly up to 28.7 µM
# Summary of the method: as §1
# [7] = test system: CP260; assay: as above; conditions: P. falciparum in erythrocytes, SYBR Green DNA, 72 h; series mostly up to 28.7 µM
# Summary of the method: as §1
# [8] = test system: CP266; assay: as above; conditions: P. falciparum in erythrocytes, SYBR Green DNA, 72 h; series mostly up to 28.7 µM
# Summary of the method: as §1
# [9] = test system: CP305; assay: as above; conditions: P. falciparum in erythrocytes, SYBR Green DNA, 72 h; series mostly up to 28.7 µM
# Summary of the method: as §1
# [10] = test system: CP315; assay: as above; conditions: P. falciparum in erythrocytes, SYBR Green DNA, 72 h; series mostly up to 28.7 µM
# Summary of the method: as §1
# [11] = test system: CP329; assay: as above; conditions: P. falciparum in erythrocytes, SYBR Green DNA, 72 h; series mostly up to 28.7 µM
# Summary of the method: as §1
# [12] = test system: DFO2036; assay: as above; conditions: P. falciparum in erythrocytes, SYBR Green DNA, 72 h; series mostly up to 28.7 µM
# Summary of the method: as §1
# [13] = test system: DIV17; assay: as above; conditions: P. falciparum in erythrocytes, SYBR Green DNA, 72 h; series mostly up to 28.7 µM
# Summary of the method: as §1
# [14] = test system: Dd2; assay: as above; conditions: P. falciparum in erythrocytes, SYBR Green DNA, 72 h; series mostly up to 28.7 µM
# Summary of the method: as §1
# [15] = test system: ECU; assay: as above; conditions: P. falciparum in erythrocytes, SYBR Green DNA, 72 h; series mostly up to 28.7 µM
# Summary of the method: as §1
# [16] = test system: P94_40; assay: as above; conditions: P. falciparum in erythrocytes, SYBR Green DNA, 72 h; series mostly up to 28.7 µM
# Summary of the method: as §1
# [17] = test system: SC27B; assay: as above; conditions: P. falciparum in erythrocytes, SYBR Green DNA, 72 h; series mostly up to 28.7 µM
# Summary of the method: as §1
# [18] = test system: TAB109; assay: as above; conditions: P. falciparum in erythrocytes, SYBR Green DNA, 72 h; series mostly up to 28.7 µM
# Summary of the method: as §1
# [19] = qHTS drug screen for cell cycle checkpoint inhibitors in PARPi-resistant BRCA-mutant ovarian cancer cell lines. (AID 1963452; calls by dose curve); conditions: PEO1/OlaR viability, CellTiter-Glo luminescence, 96 h, stronger effect = lower value
# Summary of the method: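 PEO1, PEO4 and PEO1/OlaR ovarian cancer cells, 600 per well, exposed 96 h at 37C to a dilution series. Viability read by CellTiter-Glo luminescence, normalized to DMSO and empty wells; activity summarized as Z-AUC.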
# [20] = Cell Viability - HUV-EC-C (AID 542);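 note: cells exposed to compound for 40 hours; nearly all actives have a fitted effect of over 35% in size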
# Summary of the method: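 Luminescent ATP read-out (CellTiter-Glo, 20 min room temperature) after 40 hr compound treatment of HUV-EC-C cells at 37 °C. Concentration-response data fitted with the standard Hill equation to give AC50; tamoxifen and doxorubicin served as positive controls.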
smiles,measurement,setting,value
CC(C)(CO)C(O)C(=O)NCCCC(=O)O (stereo not given),Potency,[1],inactive
same,Potency,[2],inactive
Cc1cc(CC(C)CC(C)(C)C)n(O)c(=O)c1 (stereo not given),Potency,[3],2.51 µM (active)
same,Potency,[4],1.12 µM (active)
same,Potency,[5],2.82 µM (active)
same,Potency,[6],1.26 µM (active)
same,Potency,[7],3.16 µM (active)
same,Potency,[8],3.79 µM (active)
same,Potency,[9],2.39 µM (active)
same,Potency,[10],3.38 µM (active)
same,Potency,[11],1.9 µM (active)
same,Potency,[12],1.78 µM (active)
same,Potency,[13],1.51 µM (active)
same,Potency,[14],7.94 µM (active)
same,Potency,[15],2.82 µM (active)
same,Potency,[1],8.91 µM (active)
same,Potency,[16],2.82 µM (active)
same,Potency,[2],2.82 µM (active)
same,Potency,[17],2.82 µM (active)
same,Potency,[18],2.24 µM (active)
Nc1nc(Cl)nc2c1ncn2C1CC(O)C(CO)O1 (stereo not given),Potency,[8],inactive
same,Potency,[9],inactive
same,Potency,[10],inactive
same,Potency,[11],inactive
same,Potency,[13],inactive
C/C(O)=C(\C#N)C(=O)Nc1ccc(C(F)(F)F)cc1,Z-AUC,[19],-1.06 (inactive)
same,Z-AUC,[19]; measured here: PEO1 parental Z-AUC,0.703
same,Z-AUC,[19]; measured here: PEO4 Z-AUC,-0.074
NC1=NC(S)C2N=CN=C2N1 (stereo not given),Potency,[3],inactive
same,Potency,[5],inactive
same,Potency,[7],inactive
same,Potency,[8],inactive
same,Potency,[9],inactive
same,Potency,[10],inactive
same,Potency,[11],inactive
same,Potency,[12],inactive
same,Potency,[13],inactive
same,Potency,[14],inactive
same,Potency,[15],inactive
same,Potency,[1],inactive
same,Potency,[16],inactive
same,Potency,[2],inactive
same,Potency,[17],inactive
same,Potency,[18],inactive
CCCCCCCCCCCCCCC1CO1 (stereo not given),outcome,[20],inactive
CCCCOCCO,outcome,[20],inactive
CC1(C)CC(N=C=O)CC(C)(CN=C=O)C1 (stereo not given),outcome,[20],inactive
O=NCc1ccc([N+](=O)[O-])o1,Potency,[3],inactive
same,Potency,[4],inactive
same,Potency,[5],inactive
same,Potency,[6],inactive
same,Potency,[7],inactive
same,Potency,[8],inactive
same,Potency,[9],inactive
same,Potency,[10],inactive
same,Potency,[11],inactive
same,Potency,[12],inactive
same,Potency,[14],inactive
same,Potency,[17],inactive
O=C1c2ccccc2C(=O)C1c1ccc2ccccc2n1,outcome,[20],inactive
O=C(O)c1ccc(O)cc1O,outcome,[20],inactive
Cc1ccc(N)c([N+](=O)[O-])c1,outcome,[20],inactive
CN1CC[C@H](CN2c3ccccc3Sc3ccccc32)C1,Potency,[3],10 µM (active)
same,Potency,[4],10 µM (active)
same,Potency,[5],6.31 µM (active)
same,Potency,[6],8.91 µM (active)
same,Potency,[7],11.2 µM (active)
same,Potency,[8],inactive
same,Potency,[9],15.1 µM (active)
same,Potency,[10],inactive
same,Potency,[11],inactive
same,Potency,[12],12.6 µM (active)
same,Potency,[13],5.36 µM (active)
same,Potency,[14],3.55 µM (active)
same,Potency,[15],11.2 µM (active)
same,Potency,[16],8.91 µM (active)
same,Potency,[2],8.91 µM (active)
same,Potency,[17],11.2 µM (active)
same,Potency,[18],11.2 µM (active)
CN(C)CCCCCCN(C)C,Potency,[3],inactive
same,Potency,[4],inactive
same,Potency,[5],inactive
same,Potency,[6],inactive
same,Potency,[7],inactive
same,Potency,[8],inactive
same,Potency,[9],inactive
same,Potency,[10],inactive
same,Potency,[11],inactive
same,Potency,[12],inactive
same,Potency,[13],inactive
same,Potency,[14],inactive
same,Potency,[15],inactive
same,Potency,[1],inactive
same,Potency,[16],inactive
same,Potency,[2],inactive
same,Potency,[17],inactive
same,Potency,[18],inactive
CC(C)=CCCC(C)CCO (stereo not given),outcome,[20],inactive
CCO[Si](CCCN)(OCC)OCC,outcome,[20],inactive
Cc1cccc([N+](=O)[O-])c1C,outcome,[20],inactive
C=CCOC(=O)c1ccccc1C(=O)OCC=C,outcome,[20],inactive
C1OCOCO1,Potency,[3],inactive
same,Potency,[4],inactive
same,Potency,[5],inactive
same,Potency,[6],inactive
same,Potency,[7],inactive
same,Potency,[8],inactive
same,Potency,[9],inactive
same,Potency,[10],inactive
same,Potency,[11],inactive
same,Potency,[12],inactive
same,Potency,[13],inactive
same,Potency,[14],inactive
same,Potency,[15],inactive
same,Potency,[1],inactive
same,Potency,[16],inactive
same,Potency,[2],inactive
same,Potency,[17],inactive
same,Potency,[18],inactive
Cc1ccccc1C,outcome,[20],inactive
S=C1NC=NC2N=CNC12 (stereo not given),Potency,[3],inactive
same,Potency,[4],inactive
same,Potency,[5],inactive
same,Potency,[6],inactive
same,Potency,[7],inactive
same,Potency,[8],10.7 µM (active)
same,Potency,[12],inactive
same,Potency,[14],inactive
same,Potency,[15],inactive
same,Potency,[1],inactive
same,Potency,[16],inactive
same,Potency,[2],inactive
same,Potency,[17],inactive
same,Potency,[18],inactive
O=[N+]([O-])c1cccc(Cl)c1Cl,outcome,[20],inactive
C/C=C\c1ccc(OC)cc1,Potency,[3],inactive
same,Potency,[4],inactive
same,Potency,[5],inactive
same,Potency,[6],inactive
same,Potency,[7],inactive
same,Potency,[8],inactive
same,Potency,[9],inactive
same,Potency,[10],inactive
same,Potency,[11],inactive
same,Potency,[12],inactive
same,Potency,[13],inactive
same,Potency,[14],inactive
same,Potency,[15],inactive
same,Potency,[1],inactive
same,Potency,[16],inactive
same,Potency,[2],inactive
same,Potency,[17],inactive
same,Potency,[18],inactive
CCC(C)c1ccccc1O (stereo not given),outcome,[20],inactive
O=C(O)CC(C(=O)O)C(CC(=O)O)C(=O)O (stereo not given),outcome,[20],inactive
